Sampled rows, rich in hits. Any-hit rate of the full collection: about 4.4%.
D1 agonist – activates the human D1 dopamine receptor. activation, % at 2 µM. P21728. HEK293 T-REx D1 cells, calcium flux, agonist mode. AID 504660. 360,000 compounds, 1% hits; further: 0% is about no effect
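Agonism was scored from calcium flux recorded over 180 s (1 read/s) after pintool compound addition, following a 10-cycle baseline. Cells were inducible force-coupled HEK293 TREx D1, plated overnight at 30 C and loaded with no-wash calcium dye.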
USP1-UAF1 inh – USP1/UAF1 (human) deubiquitinase inhibition; Potency, µM (highest dose often 57.1 µM), without a hit: at the highest dose activity change, negative = inhibition, usual class: inhibitors; recombinant USP1/UAF1, Ub-Rhodamine cleavage fluorescence; AID 743255; 390,000 compounds, 0.23% hits; active means well fitted inhibition curve with a large enough effect; inconclusive means small, poorly fitted or top-dose-only effect; inactive means no such curve, though single readings can be large or run the other way; further: potency means the concentration at half of the fitted maximal effect; on the % scale 0 is the no-effect control and ±100 the full control effect; nearly all actives have a fitted effect of over 60% in size
Target sequence (O94782 whole entry, looked up): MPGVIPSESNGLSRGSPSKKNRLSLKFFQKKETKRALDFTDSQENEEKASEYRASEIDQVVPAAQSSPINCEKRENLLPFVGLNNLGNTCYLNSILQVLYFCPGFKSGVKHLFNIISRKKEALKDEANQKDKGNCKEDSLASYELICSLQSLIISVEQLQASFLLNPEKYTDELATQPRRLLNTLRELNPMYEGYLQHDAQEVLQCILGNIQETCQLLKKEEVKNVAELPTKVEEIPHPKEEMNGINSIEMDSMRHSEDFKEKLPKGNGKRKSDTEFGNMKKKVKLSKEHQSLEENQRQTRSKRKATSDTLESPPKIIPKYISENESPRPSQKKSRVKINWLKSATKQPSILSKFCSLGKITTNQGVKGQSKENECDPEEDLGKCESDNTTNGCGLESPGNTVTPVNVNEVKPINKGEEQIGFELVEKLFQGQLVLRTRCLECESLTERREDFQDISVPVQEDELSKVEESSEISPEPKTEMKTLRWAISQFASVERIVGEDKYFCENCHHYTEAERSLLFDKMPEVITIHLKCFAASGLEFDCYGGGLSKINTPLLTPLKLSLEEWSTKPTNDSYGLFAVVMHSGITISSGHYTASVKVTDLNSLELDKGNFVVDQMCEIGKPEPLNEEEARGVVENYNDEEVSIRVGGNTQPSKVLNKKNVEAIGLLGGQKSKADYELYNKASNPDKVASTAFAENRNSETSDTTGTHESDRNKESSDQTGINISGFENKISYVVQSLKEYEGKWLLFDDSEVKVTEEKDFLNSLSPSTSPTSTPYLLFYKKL
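High-throughput fluorogenic screen: 1nM USP1/UAF1 complex, Ub-Rho substrate 150nM final, 50mM HEPES pH 7.8 with 0.5mM EDTA, 0.1 mg/ml BSA, 1mM TCEP and 0.01% Tween-20.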
TRHR agonist – agonists of human TRH receptor | activation, % at 2 µM | TRHR cells, calcium flux fluo-8, FDSS agonist mode | AID 493084 | P34981 | 360,000 compounds, 0.18% hits; further: 0% is about no effect
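Read-out: compound-evoked intracellular calcium rise in TRHR cells, fluo-8 dye, kinetic FDSS fluorescence at 1 s/cycle following a 10-cycle baseline. Cells cultured overnight before dye loading (30 min–1.5 h, RT).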
TRHR PAM – allosteric enhancers of human TRH receptor. TRHR cells, fluo-8 calcium fluorescence, EC20 TRH enhancement. enhancement, % at 2 µM. 360,000 compounds, 0.66% hits; in the data active means enhancement above about 30%; further: 0% is about no effect
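Enhancer read-out: after compound pinning and an initial kinetic agonist-mode read, an EC20 of TRH (10 nM final) was injected and fluo-8 calcium signal (Ex 480/Em 530) followed at 1 s/cycle for 100 cycles in TRHR-expressing cells.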
D1 PAM – enhances dopamine response at the human D1 receptor; HEK293 TREx D1 cells, calcium flux, dopamine EC20 potentiation; 360,000 compounds, 0.036% hits; AID 504651; P21728; potentiation, % at 10 µM; in the data active means potentiation above about 30%; further: 0% is about no effect
D1 antagonist – antagonists of human D1 dopamine receptor; activity change, negative = inhibition, % at 10 µM; P21728; HEK293 TREx D1 cells, calcium flux, dopamine EC80; hits give low values; 360,000 compounds, 3.2% hits; in the data active means activity change below about -30%; further: on the % scale 0 is the no-effect control and ±100 the full control effect
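Tetracycline-induced HEK293 Trex D1 cells, force-coupled to calcium, dye-loaded; compounds added and read 180 s, then EC80 dopamine added and calcium flux tracked kinetically another 180 s.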
Starred values were filed as active, the others as inactive; ? = inconclusive; · = no result shown; ! = repeats disagree. Unless noted, no stated cut-off is given here; in the data, active means activation above about 30%; inactive means the rest.

SMILES | D1 agonist | USP1-UAF1 inh | TRHR agonist | TRHR PAM | D1 PAM | D1 antagonist
COCCn1c(N)c(Sc2ccc(C)cc2)c(=O)[nH]c1=O | 3 | -3% | 0 | 2 | 0 | 1
COc1ccc(C2CC(c3cccs3)=NN2c2ccc(C=O)cc2)cc1 (configuration not stated) | 244* | ? | 40* | 5 | 17 | -62*
CCOc1ccc(C(=O)NC(Cc2ccccc2)C(=O)OC)cc1 (configuration not stated) | -2 | -4% | 0 | -3 | -3 | -32*
NS(=O)(=O)c1ccc2c(c1)C(=NO)c1cc(S(N)(=O)=O)ccc1-2 | 0 | -20% | 0 | 5 | 2 | -2
COc1ccc(Nc2cc(C)c3c(O)cccc3n2)cc1 | 8 | -21% | 1 | -8 | -16 | -33*
CN(C)c1nc(Cl)nc(NCCOc2ccccc2)n1 | 81* | -8% | -2 | -1 | -8 | 15
COc1ccc(/C=C/c2cc(C(=O)O)c3ccccc3n2)cc1 | 0 | -1% | 0 | 2 | -4 | -33*
Cc1nn(-c2ccccc2)c(/N=C/c2ccc(O)cc2)c1-c1ccccc1 | 1 | -24% | 0 | -8 | -8 | -44*
CCCCOc1ccc(C(=O)NC(=S)Nc2ccc(CN3CCOCC3)cc2)cc1 | 3 | -2% | 0 | 32* | -4 | -16
Cc1cccc(OCC(=O)OCc2cc(=O)n3nc(C4CCCCC4)sc3n2)c1 | 6 | ? | 0 | -2 | 1 | 2
Cc1ccc(C)c(OCCCNCc2ccccc2)c1 | 20 | -15% | 1 | 3 | 4 | -1
CC(=O)NCCNC(=O)c1ccc2c(=O)n(CCc3ccccc3)c(=O)[nH]c2c1 | 0 | -16% | 0 | 6 | -2 | -67*
Cc1cc([N+](=O)[O-])ccc1NC(=O)Cc1ccc(F)cc1 | 7 | 1% | 0 | -10 | -8 | -32*
CC(C)c1ccc(/C=C(\C#N)c2nc(-c3ccc(O)cc3)cs2)cc1 | 13 | -24% | 8 | 1 | -1 | -18
CCc1ccc(NC(=S)NC2CC3CCCC(C2)N3Cc2cccs2)cc1 (configuration not stated) | 4 | 0% | 3 | 5 | -11 | -81*
CCOc1ccc(NC(=S)N=Nc2c(O)[nH]c3ccccc23)cc1 | 0 | 3% | 2 | -9 | -9 | -6
CCC(C)NC(=O)c1cn(CC)c2ccc(S(=O)(=O)N(C)C)cc2c1=O (configuration not stated) | 2 | -13% | 0 | -3 | -1 | -5
Cc1cc(-c2ccc(C)c(S(=O)(=O)NCC3CCN(Cc4ccc(F)cc4)CC3)c2)on1 | 9 | -7% | 0 | 1 | -7 | -33*!
O=C(O)c1ccc(NC(=O)c2ccc(Br)c(S(=O)(=O)N3CCCC3)c2)cc1 | -1 | -11% | 0 | -2 | 1 | -4
COc1ccc(C(=O)Nc2nc3n(n2)C(c2ccc(Cl)cc2)C=C(c2ccccc2)N3)cc1OC (configuration not stated) | 39* | -27% | 30* | 7 | -1 | -2
Cc1ccsc1/C=N/NC(=O)c1ccc2ccccc2c1 | 0 | -19% | 0 | -25 | -11 | -49*
O=C(COC(=O)c1cc(=O)[nH]c2ccc(Br)cc12)c1ccccc1 | 0 | -22% | -2 | 33* | 2 | 108
Cc1nc(NC2=NCN(CCc3ccccc3)CN2)nc2ccccc12 | 2 | · | 1 | 5 | 1 | -14
CN(Cc1nc2ccccc2c(=O)[nH]1)C(=O)c1ccccc1OCc1ccc(Cl)cc1 | 1 | -16% | 1 | 5 | -1 | -32*
O=c1oc2ccccc2cc1-c1nc(-c2ccccc2)no1 | 2 | -18% | 0 | -3 | -4 | 3
SMILES | D1 agonist | USP1-UAF1 inh | TRHR agonist | TRHR PAM | D1 PAM | D1 antagonist
COc1ccc2c(Cl)c(C(=O)N/N=C3\CCCC(=O)C3)sc2c1 | 44* | 16µM* | -1 | 4 | -3 | -18
Cc1cccc(S(=O)(=O)NC2CCN(C#N)C2)c1 (configuration not stated) | 6 | · | 2 | 3 | -3 | -16
O=C(COc1ccccc1)N1CCN(c2ccccc2)CC1 | 3 | -6% | -1 | -2 | -3 | -35*
CC(=O)NC12CC3CC(C1)CC(C(=O)Nc1c(C)n(C)n(-c4ccccc4)c1=O)(C3)C2 | 3 | -16% | 0 | 15 | 0 | -41*
O=c1c2oc3ccccc3c2ncn1Cc1ccc(Br)cc1 | 0 | -4% | 0 | -5 | -2 | -11
COc1ccc(C)cc1NC(=O)C1CCCN(S(=O)(=O)c2ccc3c(c2)oc(=O)n3C)C1 (configuration not stated) | 2 | -21% | -1 | -10 | -4 | -3
COc1ccc(OC)c(CNC(=O)C2CCCCN2S(=O)(=O)c2ccc(F)cc2)c1 (configuration not stated) | 3 | -13% | 0 | 14 | 4 | -18
CCCCC(=O)Nc1ccc(C(=O)NCCN2CCOCC2)cc1 | -1 | -10% | 0 | 0 | -4 | -58*
Oc1ccc(Br)cc1CNc1cnc2ccccc2c1 | 8 | -18% | 0 | -2 | -3 | -6
O=C(NC1CC(=O)N(c2ccc(Cl)cc2)C1)c1cc2ccccc2o1 (configuration not stated) | -4 | -5% | 0 | -1 | 0 | ·
COc1cccc(-c2nnc(SCC(=O)N(C)c3ccccc3)o2)c1 | -1 | 6% | 0 | 9 | -1 | 0
COC(=O)c1cc2oc3ccccc3c2n1CC(=O)Nc1ccc(Cl)cc1F | 3 | -27% | 0 | 10 | -3 | -1
N#C/C(=C\c1ccncc1)c1nc2ccccc2o1 | 5 | -27% | 4 | 3 | 0 | -14
COc1ccc(OC)c(NC(=O)C(=O)N/N=C/c2ccccc2[N+](=O)[O-])c1 | 0 | -6% | 1 | 23 | -7 | -34*
Cc1cc(Cl)ccc1NC(=O)c1cccc(NC(=O)N2CCSc3ncccc32)c1 | 4 | -9% | 0 | -1 | -3 | -49*
COCC(=O)NNS(=O)(=O)c1ccccc1[N+](=O)[O-] | 0 | 5% | 0 | -4 | -6 | 7
O=C1C(c2ccc(F)cc2)N(Cc2ccccc2Cl)C(=O)CN1C1CCCCC1 (configuration not stated) | -2 | -8% | -1 | -2 | -1 | -42*
Cc1nnc(N2CCCC(C(=O)Nc3cccc(C(F)(F)F)c3)C2)c2nn(-c3ccccc3)c(C)c12 (configuration not stated) | 0 | -8% | 0 | -3 | 2 | 15
Cc1ccc(Cl)cc1NC(=O)CN1C(=O)c2ccccc2Sc2ncccc21 | 2 | -19% | 0 | 3 | -3 | 1
COc1ccc(NC(=O)Cn2c(=O)n(-c3ccc(C)cc3)c(=O)c3c2cnn3C)cc1 | 5 | -25% | -1 | 4 | -1 | 10
CN(C)CCNC(=O)c1ccc(Cn2c(=O)c3cccn3c3cccnc32)cc1 | 2 | -4% | 1 | 6 | 3 | 17
CCCNC(=O)Cn1c(=O)n(CC2CCC(C(=O)NC)CC2)c(=O)c2sccc21 (configuration not stated) | 1 | -6% | 0 | 1 | -1 | 26

Compound activity: PubChem BioAssay, National Center for Advancing Translational Sciences (NCATS)
